Assay outcomes deposited in PubChem BioAssay by several laboratories.
NLRP3 yeast inh: inhibitors of NALP3 inflammasome in yeast. inhibition, % at 10 µM. AID 2825. Yeast reconstituted NLRP3/ASC/caspase-1, beta-gal luminescence, 24 h. 0.39% of 330,000 active;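 active means inhibition of 50% or more; inactive means inhibition below 50%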;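 further: plate controls were induced DMSO wells for no effect and uninduced yeast grown without galactose for full effect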
SKKanGAS inh: SKKanGAS growth inhibition. S. pyogenes SKKanGAS, kanamycin growth, BacTiter-Glo, 6 h. inhibition, % at 7.5 µM. 1.3% of 300,000 active. AID 1662;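 active means mean replicate score, as percent of positive control median, at least 50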;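 further: strain carries kanamycin resistance gene driven by streptokinase promoter and grows in 40 µg/ml kanamycin; loss of luminescence reflects streptokinase promoter inhibition or plain growth inhibition; 0% = median of DMSO wells and 100% = positive control at its reference dose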
tim10-1 inh: growth inhibitors of tim10-1 mutant yeast; S. cerevisiae tim10-1 ts strain growth, BacTiter-Glo, 24 h; inhibition, % at 20 µM; 2.2% of 330,000 active; AID 463190;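 active means inhibition of at least 40%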;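 further: mutant grown at 25 °C; 0% = DMSO wells with yeast and 100% = wells holding no yeast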
TIM10 inh: growth inhibitors of TIM10 yeast strain; inhibition, % at 10 µM; 1.4% of 330,000 active; S. cerevisiae TIM10 strain growth, BacTiter-Glo luminescence, 24 h; AID 463195;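 active means inhibition of 40% or more at the single tested concentration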;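 further: wild-type TIM10 isogenic control strain grown at permissive 25 °C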
tim23-1 inh: tim23-1 yeast growth inhibition | S. cerevisiae tim23-1 growth, BacTiter-Glo luminescence, 24 h | 1.3% of 330,000 active | AID 463212 | inhibition, % at 20 µM;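 active means growth inhibition of the mutant yeast at or above 50%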;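 further: temperature-sensitive mutant grown at 25 °C; plate controls were DMSO-treated mutant yeast for no effect and medium wells lacking yeast for full effect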
tim10-1 conf: confirmation of tim10-1 mutant yeast growth inhibitors | inhibition, % at 20 µM | 56% of 7,400 active | S. cerevisiae tim10-1 ts strain growth, BacTiter-Glo, 24 h | AID 463213 | shares compounds with tim10-1 inh;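 active means inhibition of yeast growth at or above a set limit in either of two repeat tests at 20 µM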;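 further: tim10-1 mutant grown at permissive 25 °C to find synthetic lethal compounds; 0% = DMSO yeast wells and 100% = medium wells without yeast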
Starred values were filed as active, the others as inactive. The list is not random: actives were taken first. Their share in the collection is about 4.6%.

Results for COc1cccc(Oc2cn[nH]c2-c2ccc(OC)cc2O)c1 ?
NLRP3 yeast inh: 29.1; SKKanGAS inh: 14.4; tim10-1 inh: -20.9; TIM10 inh: 18.6; tim23-1 inh: 40.6

What do the screens show for `CCOC(=O)C1=CN(Cc2ccco2)S(=O)(=O)NC1CC` (configuration not stated)?
tim10-1 inh: 15.2; TIM10 inh: -5.5; tim23-1 inh: 30.3

What do the screens show for `CCOC(=O)/C=C/C(=O)OCC(=O)Nc1ccc([N+](=O)[O-])cc1`?
NLRP3 yeast inh: -19.8; SKKanGAS inh: -15.6; tim10-1 inh: 42.6*; TIM10 inh: 19.0; tim23-1 inh: 39.7; tim10-1 conf: 58.7*

Results for COc1ccc(OC)c(-c2cc(C(=O)Nc3c(C)nn(Cc4ccc(Cl)cc4)c3C)no2)c1 ?
NLRP3 yeast inh: 21.6; SKKanGAS inh: 22.5; tim10-1 inh: 42.7*; TIM10 inh: 34.1; tim23-1 inh: 34.4; tim10-1 conf: 32.4*

How did C/C(=N\Nc1nc2ccccc2s1)c1ccc2c(c1)OCO2 do in these assays?
NLRP3 yeast inh: 1.7; SKKanGAS inh: inconclusive; tim10-1 inh: 42.1*; TIM10 inh: 30.8; tim23-1 inh: 23.1; tim10-1 conf: 5.5

What do the screens show for `CC(C)c1ccc(-c2cc(C(=O)N3N=C(C(F)F)CC3(O)C(F)F)c3ccccc3n2)cc1` (configuration not stated)?
NLRP3 yeast inh: 14.3; SKKanGAS inh: 90.5*; tim10-1 inh: 41.3*; TIM10 inh: 24.7; tim23-1 inh: 37.1; tim10-1 conf: 27.4

How did COc1ccccc1N1CCN(S(=O)(=O)c2ccc3nc(-c4ccccc4)[nH]c3c2)CC1 do in these assays?
NLRP3 yeast inh: 19.6; SKKanGAS inh: 21.6; tim10-1 inh: 42.0*; TIM10 inh: 30.6; tim23-1 inh: 36.7; tim10-1 conf: 27.3

Results for CCCC1=NN(c2ccc([N+](=O)[O-])cc2)C(=O)/C1=C/N(C)C ?
NLRP3 yeast inh: 12.4; SKKanGAS inh: 1.6; tim10-1 inh: 9.9; TIM10 inh: 6.9; tim23-1 inh: 13.4

What do the screens show for `CC(OC(=O)[C@@H]1CCCN1C(=O)c1cccs1)C(=O)Nc1cccc([N+](=O)[O-])c1` (some centres not stated)?
NLRP3 yeast inh: 17.0; tim10-1 inh: 8.9; TIM10 inh: 3.8; tim23-1 inh: 42.3

How did CC(C)(C)C(=O)NC(=S)Nc1ccc(Cc2ccncc2)cc1 do in these assays?
NLRP3 yeast inh: 43.6; SKKanGAS inh: -6.9; tim10-1 inh: 44.3*; TIM10 inh: 31.8; tim23-1 inh: 37.8; tim10-1 conf: 30.0

Results for C=CCn1c(SCc2ccc(C#N)cc2)nnc1-c1cccc(Cl)c1 ?
NLRP3 yeast inh: 14.0; SKKanGAS inh: -11.1; tim10-1 inh: 46.0*; TIM10 inh: 23.2; tim23-1 inh: 40.7; tim10-1 conf: 23.1

Results for COc1ccccc1CC(=O)O/N=C(\N)c1ccccn1 ?
NLRP3 yeast inh: 9.4; SKKanGAS inh: 3.9; tim10-1 inh: -5.2; TIM10 inh: 2.2; tim23-1 inh: -1.8

What do the screens show for `CCC1CCCCN1C(=O)COC(=O)COc1ccc(Br)cc1` (configuration not stated)?
NLRP3 yeast inh: 10.8; tim10-1 inh: -0.9; TIM10 inh: 8.0; tim23-1 inh: 27.3

How did c1ccc(C(c2ccccc2)c2ccn[nH]2)cc1 do in these assays?
NLRP3 yeast inh: 0.3; SKKanGAS inh: 10.4; tim10-1 inh: 44.0*; TIM10 inh: 2.4; tim23-1 inh: 23.9; tim10-1 conf: 12.8

What do the screens show for `CCCS(=O)(=O)Nc1cccc(-c2nc3cccnc3s2)c1`?
NLRP3 yeast inh: 4.2; SKKanGAS inh: -13.6; tim10-1 inh: 19.8; TIM10 inh: 3.6; tim23-1 inh: 23.3

What do the screens show for `CCOC(=O)CSc1nnc(CNc2ccccc2Cl)n1-c1ccccc1`?
NLRP3 yeast inh: -20.5; SKKanGAS inh: 12.0; tim10-1 inh: 45.2*; TIM10 inh: 2.8; tim23-1 inh: 23.8; tim10-1 conf: 19.8

How did COc1ccc2c(COC(=O)CNC(=O)C34CC5CC(CC(C5)C3)C4)cc(=O)oc2c1 do in these assays?
NLRP3 yeast inh: 15.5; SKKanGAS inh: 7.0; tim10-1 inh: 42.0*; TIM10 inh: 19.1; tim23-1 inh: 28.7; tim10-1 conf: 27.4

How did O=C(NNC1=C(C(=O)C(F)(F)F)CCC1)c1ccccc1Cl do in these assays?
NLRP3 yeast inh: 12.7; SKKanGAS inh: 16.1; tim10-1 inh: 15.2; TIM10 inh: 13.7; tim23-1 inh: 6.7

Results for COc1ccc(-c2nn(Cc3ccccc3)cc2C(=O)N2CCN(c3ncccn3)CC2)cc1 ?
NLRP3 yeast inh: 8.2; tim10-1 inh: 14.4; TIM10 inh: 16.7; tim23-1 inh: 19.6

Results for CC(C)(C)C(=O)OCc1nc(-c2ccc(C(F)(F)F)cc2)cs1 ?
NLRP3 yeast inh: 20.2; SKKanGAS inh: -3.8; tim10-1 inh: 20.9; TIM10 inh: 19.4; tim23-1 inh: 0.0

How did COc1ccc(-n2ccnc(SCC(=O)NCc3ccccc3Cl)c2=O)cc1 do in these assays?
NLRP3 yeast inh: 10.9; SKKanGAS inh: 4.7; tim10-1 inh: 10.0; TIM10 inh: 10.5; tim23-1 inh: 16.5

Results for COc1ccc(C(=O)NCC2OCCc3ccccc32)c(O)c1 (configuration not stated) ?
NLRP3 yeast inh: 32.5; SKKanGAS inh: -1.8; tim10-1 inh: 45.1*; TIM10 inh: 33.4; tim23-1 inh: 34.8; tim10-1 conf: 22.6

Results for Cn1cc([N+](=O)[O-])c(C(=O)N(Cc2ccccc2)Cc2ccccc2)n1 ?
NLRP3 yeast inh: 9.2; SKKanGAS inh: 0.3; tim10-1 inh: -3.2; TIM10 inh: 12.0; tim23-1 inh: 6.9

Results for CN1/C(=C\C(=O)Nc2ccc(Br)cc2)C(C)(C)c2ccccc21 ?
NLRP3 yeast inh: 18.7; SKKanGAS inh: 70.7*; tim10-1 inh: 45.5*; TIM10 inh: 39.2; tim23-1 inh: 48.8; tim10-1 conf: 53.6*

How did N#CCC(CNc1ncc(C(F)(F)F)cc1Cl)OC(=O)c1cccc(C(F)(F)F)c1 (configuration not stated) do in these assays?
NLRP3 yeast inh: -0.7; SKKanGAS inh: -6.4; tim10-1 inh: 41.6*; TIM10 inh: 33.1; tim23-1 inh: 23.1; tim10-1 conf: 26.3

What do the screens show for `COc1cccc(/C=C/C(=O)c2ccc(NC3=NCCCS3)cc2)c1`?
NLRP3 yeast inh: 0.1; SKKanGAS inh: 9.0; tim10-1 inh: 42.7*; TIM10 inh: 38.2; tim23-1 inh: 39.3; tim10-1 conf: 36.8*

Results for COc1ccc(C2C=C(C34CC5CC(CC(C5)C3)C4)NC(=S)N2)cc1 (configuration not stated) ?
NLRP3 yeast inh: 12.7; SKKanGAS inh: 12.2; tim10-1 inh: 43.0*; TIM10 inh: 22.0; tim23-1 inh: 35.2; tim10-1 conf: 30.0

What do the screens show for `C=CCn1c(SCC(=O)Nc2cc(C)c(Cl)cc2OC)nnc1-c1ccco1`?
NLRP3 yeast inh: 19.4; tim10-1 inh: 30.5; TIM10 inh: 7.6; tim23-1 inh: 35.8
